From the antibiotic and cytotoxicity screens of Wong et al. (2023)
About 500 (1.3%) of roughly 39,000 compounds were called active. This excerpt belongs to a sample that is enriched for actives.

What follows are compounds tested on S. aureus RN4220 (assay: growth inhibition call (relative growth <= 0.2)). Conditions: 50 µM.
`C[C@@H]1CN([C@@H](C)CO)C(=O)c2cc(NC(=O)Nc3ccc(F)cc3)ccc2O[C@@H](C)CCCCO[C@@H]1CN(C)C(=O)Cc1ccccc1` was tested, and the growth inhibition call was “inactive”. With `C[C@@H]1CN([C@@H](C)CO)C(=O)Cc2cc(NS(=O)(=O)c3cn(C)cn3)ccc2O[C@@H]1CN(C)CC1CCCCC1` the growth inhibition call was “inactive”. `C[C@H]1CN([C@@H](C)CO)C(=O)c2cccc(NC(=O)Nc3ccc(C(F)(F)F)cc3)c2O[C@@H]1CN(C)C(=O)Nc1ccccc1` was tested, and the growth inhibition call was “active”. With `C[C@H]1CN([C@@H](C)CO)C(=O)c2cccc(NC(=O)NC3CCCCC3)c2O[C@H]1CN(C)C(=O)Nc1ccc(C(F)(F)F)cc1` the growth inhibition call was “inactive”. For `O=C(C[C@@H]1CC[C@H]2[C@@H](COC[C@@H](O)CN2C(=O)Nc2ccc(Cl)cc2)O1)NC1Cc2ccccc2C1`, the growth inhibition call was “inactive”. For `CCOC(=O)[C@H]1C/C=C/C[C@H](C(=O)OCC)C(=O)O[C@H]2[C@@H](OC)O[C@H](CO)[C@@H](OC(=O)Nc3ccc(Br)cc3)[C@@H]2OC1=O`, the growth inhibition call was “inactive”. `CC(C)NC(=O)[C@@H](C)n1ncn2cccc2c1=O` was tested, and the growth inhibition call was “inactive”. `N#CCN1CCSCC1` was tested, and the growth inhibition call was “inactive”. In the case of `COc1ccc(-c2ccc3cc(C(=O)O)ccc3c2)cc1C12CC3CC(CC(C3)C1)C2`, the growth inhibition call is reported as “inactive”. For `COc1ccc(S(=O)(=O)Nc2ccc3c(c2)C(=O)N([C@@H](C)CO)C[C@@H](C)[C@H](CN(C)Cc2ccc(C(F)(F)F)cc2)OCCCC[C@H](C)O3)cc1`, the growth inhibition call was “inactive”. For `NC[C@H]1O[C@H](O[C@H]2[C@H](O)[C@@H](O[C@H]3O[C@H](CO)[C@@H](O)[C@H](N)[C@H]3O)[C@H](N)C[C@@H]2N)[C@H](N)[C@@H](O)[C@@H]1O`, the growth inhibition call was “inactive”. With `O=C(C[C@@H]1CC[C@@H]2[C@H](COC[C@@H](O)CN2C(=O)Nc2cccc(F)c2)O1)NCCCN1CCOCC1` the growth inhibition call was “inactive”. `CC(C)N1C[C@H](C)[C@@H](CN(C)Cc2ccc(Oc3ccccc3)cc2)Oc2c(NC(=O)C3CCN(C)CC3)cccc2C1=O` was tested, and the growth inhibition call was “inactive”. `C=C[C@](C)(O)CC/C=C(\C)C(=O)O[C@@H]1[C@@H](O[C@@](C)(C=C)CC/C=C(\C)C(=O)O[C@H]2C[C@@]3(C(=O)O[C@H]4OC[C@@H](O[C@H]5O[C@@H](CO)[C@@H](O)[C@@H](O[C@H]6O[C@@H](CO)[C@@H](O[C@H]7O[C@@H](CO)[C@@H](O)[C@@H](O)[C@@H]7O)[C@@H](O)[C@@H]6O)[C@@H]5O)[C@@H](O)[C@@H]4O)[C@@H](O)C[C@@]4(C)C(=CC[C@H]5[C@@]6(C)CC[C@@H](O[C@H]7O[C@@H](CO)[C@@H](O[C@H]8O[C@@H](CO)[C@@H](O)[C@@H](O[C@H]9OC[C@@H](O)[C@@H](O)[C@@H]9O)[C@@H]8O)[C@@H](O)[C@@H]7O)C(C)(C)[C@@H]6CC[C@@]54C)[C@@H]3CC2(C)C)OC[C@@H](O)[C@H]1O` was tested, and the growth inhibition call was “inactive”. In the case of `CO/N=C1\CN(c2nc3c(cc2F)c(=O)c(C(=O)O)cn3C2CC2)C[C@@H]1CN`, the growth inhibition call is reported as “active”. `O=C(C[C@@H]1CC[C@H]2[C@@H](COC[C@@H](O)CN2C(=O)Nc2cccc(F)c2)O1)NCCCN1CCOCC1` was tested, and the growth inhibition call was “inactive”. `COc1ccc(NC(=O)Nc2cccc3c2O[C@H](CN(C)C(=O)Nc2ccc(C(F)(F)F)cc2)[C@@H](C)CN([C@@H](C)CO)C3=O)cc1` was tested, and the growth inhibition call was “inactive”. `COC(=O)CC1C(C)(C)C(OC(C)=O)C2CC3=C4CC(=O)OC(c5ccoc5)C4(C)CCC3C1(C)C2=O` (stereo not given) was tested, and the growth inhibition call was “inactive”. `Cc1noc(C)c1S(=O)(=O)Nc1ccc2c(c1)C(=O)N([C@H](C)CO)C[C@@H](C)[C@H](CN(C)Cc1ccc3c(c1)OCO3)O2` was tested, and the growth inhibition call was “inactive”. With `Cc1ccc(NC(=O)Nc2cc(C(F)(F)F)ccc2F)cc1Nc1ccc2c(c1)NC(=O)/C2=C\c1ccc[nH]1` the growth inhibition call was “inactive”. With `CCC(=O)N[C@H]1C=C[C@@H](CC(=O)OC)O[C@H]1CO` the growth inhibition call was “inactive”. With `Cc1cc(C(=O)Nc2cccc3c2O[C@H](CN(C)C(=O)Nc2ccccc2)[C@@H](C)CN([C@H](C)CO)C3=O)n(C)n1` the growth inhibition call was “inactive”. `C[C@@H]1CN([C@H](C)CO)C(=O)Cc2cc(NC(=O)CCC(F)(F)F)ccc2O[C@H]1CN(C)S(=O)(=O)c1cn(C)cn1` was tested, and the growth inhibition call was “inactive”. For `C[C@@H]1CN([C@@H](C)CO)C(=O)c2cc(NS(=O)(=O)c3ccc(Cl)cc3)ccc2O[C@@H]1CN(C)Cc1ccc(C(=O)Nc2ccccc2N)cc1`, the growth inhibition call was “inactive”. In the case of `Cc1cc(CC(=O)O)n(C)c1C(=O)c1ccc(Cl)cc1`, the growth inhibition call is reported as “inactive”. With `CON=C1CN(c2nc3c(cc2F)c(=O)c(C(=O)O)cn3C2CC2)CC1CN.CS(=O)(=O)O` (stereo not given) the growth inhibition call was “active”. `C[C@H](CO)N1C[C@H](C)[C@@H](CN(C)Cc2ccc3c(c2)OCO3)Oc2c(NS(=O)(=O)c3cn(C)cn3)cccc2C1=O` was tested, and the growth inhibition call was “inactive”. For `COc1ccc(S(=O)(=O)Nc2ccc3c(c2)C(=O)N([C@H](C)CO)C[C@H](C)[C@H](CN(C)C(=O)Nc2c(C)noc2C)O3)cc1`, the growth inhibition call was “inactive”. For `CCc1nc2ccc(C(=O)NCCN3CCNC3=O)cn2c1N(CC)Cc1cccc(Br)c1`, the growth inhibition call was “inactive”. `CO[C@@H]1CN(C)C(=O)c2cc(NS(=O)(=O)c3ccccc3C)ccc2OC[C@@H](C)N(S(C)(=O)=O)C[C@H]1C` was tested, and the growth inhibition call was “inactive”. With `C[C@H](CO)N1C[C@H](C)[C@H](CN(C)C(=O)Cc2cccnc2)Oc2cc(-c3cncnc3)ccc2S1(=O)=O` the growth inhibition call was “inactive”. For `CCN1CCN(C(=O)NC(C(=O)NC2C(=O)N3C2SC(C)(C)C3C(=O)[O-])c2ccccc2)C(=O)C1=O.[Na+]` (stereo not given), the growth inhibition call was “active”. In the case of `CC1(Cn2ccnn2)C(C(=O)O)N2C(=O)CC2S1(=O)=O` (stereo not given), the growth inhibition call is reported as “active”. `Cc1ccc(S(=O)(=O)N[C@@H]2CC[C@H](CCNC(=O)CN3CCOCC3)O[C@@H]2CO)cc1` was tested, and the growth inhibition call was “inactive”. With `C[C@H]1CN([C@@H](C)CO)C(=O)c2cccc(NC(=O)Nc3ccc(C(F)(F)F)cc3)c2O[C@H]1CN(C)C(=O)NC1CCCCC1` the growth inhibition call was “active”. `COc1ccc(CN(C)C[C@@H]2OCCCC[C@H](C)Oc3ccc(NS(=O)(=O)c4cccs4)cc3C(=O)N([C@@H](C)CO)C[C@H]2C)cc1` was tested, and the growth inhibition call was “inactive”. With `COc1ccc(C#Cc2ccc3c(c2)[C@@]2(C(=O)N3C(=O)N[C@@H](C)c3ccccc3)[C@H](c3ccc(OCCO)cc3)N3[C@H](c4ccccc4)[C@H](c4ccccc4)OC(=O)[C@H]3[C@@H]2C(=O)O)cc1` the growth inhibition call was “inactive”. For `C[C@@H]1CN([C@@H](C)CO)C(=O)c2cccc(NS(=O)(=O)c3ccc(F)cc3)c2O[C@H]1CN(C)C(=O)Nc1ccc(C(F)(F)F)cc1`, the growth inhibition call was “inactive”. `CCC1OC(=O)CC(O)C(C)C(OC2OC(C)C(O)C(N(C)C)C2O)C(CCN2CC(C)CC(C)C2)CC(C)C(=O)C=CC(C)=CC1COC1OC(C)C(O)C(OC)C1OC` (stereo not given) was tested, and the growth inhibition call was “active”. In the case of `C[C@H]1CCCCO[C@H](CN(C)C(=O)CCCN(C)C)[C@@H](C)CN([C@@H](C)CO)C(=O)c2cc(NC(=O)Nc3ccc(C(F)(F)F)cc3)ccc2O1`, the growth inhibition call is reported as “inactive”. In the case of `NC[C@H]1O[C@H](O[C@@H]2[C@H](O)[C@@H](O[C@H]3O[C@H](CO)[C@@H](O)[C@H](N)[C@H]3O)[C@H](N)C[C@@H]2N)[C@H](O)[C@@H](O)[C@@H]1O`, the growth inhibition call is reported as “inactive”. With `CC(C)NC(=O)N(C)C[C@H]1Oc2c(NS(=O)(=O)c3cn(C)cn3)cccc2C(=O)N([C@H](C)CO)C[C@@H]1C` the growth inhibition call was “inactive”. `C[C@H](CO)N1C[C@H](C)[C@@H](CN(C)Cc2ccc(C(=O)Nc3ccccc3N)cc2)Oc2c(NC(=O)c3nc4ccccc4s3)cccc2C1=O` was tested, and the growth inhibition call was “inactive”. `C[C@H](CO)N1C[C@H](C)[C@@H](CN(C)C(=O)Cc2ccncc2)Oc2ncc(C#Cc3ccccc3F)cc2C1=O` was tested, and the growth inhibition call was “inactive”. In the case of `CCCCCCc1ccc(O)cc1O.Nc1c2ccccc2nc2ccccc12`, the growth inhibition call is reported as “inactive”. With `CCC[C@H]1CN(S(=O)(=O)c2c(C)cc(C)c3nonc23)C[C@@H]1N` the growth inhibition call was “inactive”. With `O=C1NCC(=O)N2[C@@H]1C[C@@H](C(=O)O)[C@H]2c1ccc(O)cc1` the growth inhibition call was “inactive”. With `C[C@H]1CN([C@@H](C)CO)C(=O)c2cccc(NC(=O)Nc3ccc(C(F)(F)F)cc3)c2O[C@H]1CN(C)C(=O)Nc1ccccc1` the growth inhibition call was “active”. For `CCC1OC(=O)C(C)C(OC2CC(C)(OC)C(O)C(C)O2)C(C)C(OC2OC(C)CC(N(C)C)C2O)C(C)(O)CC(C)C(=O)C(C)C(O)C1(C)O` (stereo not given), the growth inhibition call was “active”. `C[C@H]1CN([C@@H](C)CO)C(=O)Cc2cc(NS(=O)(=O)c3ccc(F)cc3)ccc2O[C@@H]1CN(C)C(=O)Nc1cccc2ccccc12` was tested, and the growth inhibition call was “inactive”. In the case of `CCn1cc(C(=O)O)c(=O)c2cc(F)c(N3CCNCC3)cc21`, the growth inhibition call is reported as “active”. In the case of `COc1ccc(CN(C)C[C@H]2OCCCC[C@@H](C)Oc3ccc(NC(=O)Nc4ccc5c(c4)OCO5)cc3C(=O)N([C@H](C)CO)C[C@H]2C)cc1`, the growth inhibition call is reported as “inactive”. For `O=C(NCC(=O)N1CC[C@H](N[C@H]2CC[C@@](O)(c3ccc(-c4ncccn4)cn3)CC2)C1)c1cccc(C(F)(F)F)c1`, the growth inhibition call was “inactive”. For `C[C@@H]1CN([C@@H](C)CO)C(=O)c2c(c3ccccc3n2C)-c2ccccc2CO[C@H]1CN(C)Cc1ccc(F)cc1`, the growth inhibition call was “inactive”. In the case of `CCCCCCCCCCCCCCCC(=O)O[C@@H]1[C@@H](O)[C@@H](O)[C@@H]([C@H](NC(=O)[C@@H]2C[C@@H](CCC)CN2C)[C@H](C)Cl)O[C@@H]1SC`, the growth inhibition call is reported as “inactive”. With `CCc1oc2ccccc2c1C(=O)c1cc(Br)c(O)c(Br)c1` the growth inhibition call was “active”. With `C[C@@H]1CCCCO[C@H](CN(C)S(=O)(=O)c2ccccc2)[C@@H](C)CN([C@@H](C)CO)C(=O)c2cc(NC(=O)Nc3ccccc3)ccc2O1` the growth inhibition call was “inactive”. With `CN([NH2+][O-])c1ccc(O)c(O)c1` the growth inhibition call was “inactive”. `C[C@H]1CN([C@@H](C)CO)C(=O)c2cc(NC(=O)Cn3cnnn3)ccc2O[C@@H]1CN(C)C(=O)Nc1ccccc1` was tested, and the growth inhibition call was “inactive”. For `CC(C)(C)[S@@+]([O-])N1Cc2cc(C(=O)NCc3ccc4c(c3)OCO4)nc(-c3ccc(-c4ccc(C#N)cc4)cc3)c2[C@H]1CCO`, the growth inhibition call was “inactive”.
